Measurements as given in PubChem BioAssay (NCATS).
Several values for one entry are separate records, joined by “and”; a condition that tells them apart may be missing. Equal values may be shown once. Results filed as inconclusive are left out. Values without a mark were called inactive. Activity calls are given as the source filed them. The call rests on the fitted dose curve; in most records, active means well fitted cell-killing curve with a large enough effect; inconclusive means small, poorly fitted or top-dose-only effect, or effect the other way; inactive means no such curve, though single readings can be large or run the other way.

assay: Viability qHTS for spleen associated tyrosine kinase inhibitor (SYKi) naive MV4-11 cells (AID 1963823); settings: MV4-11 AML viability, CellTiter-Glo luminescence, 72 h; series mostly up to 45 µM; viability (% of control): at the top concentration; further: nearly all actives have a fitted effect of over 40% in size
How it was run: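 CellTiter-Glo luminescence, 10 min room-temperature incubation, gave viability. Cells: naive MV4-11 (500/well), treated 72 hr at 37 C, 5% CO2.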
Potency means the concentration at half of the fitted maximal effect.

With COC(=O)C1=C(C)NC(C)=C(C(=O)O[C@@H]2CCCN(Cc3ccccc3)C2)[C@@H]1c1cccc([N+](=O)[O-])c1 as the compound, how does the Potency read?
The Potency was 21.1 µM (active) and 13 µM (active).

Which Potency does the source give for N#Cc1ccc(COC[C@H]2O[C@@H](n3c(NCc4ccc(Cl)c(Cl)c4)nc4c(N)ncnc43)[C@H](O)[C@@H]2O)cc1 here?
Its Potency is 4.68 µM (active).

For COCC(=O)O[C@]1(CCN(C)CCCc2nc3ccccc3[nH]2)CCc2cc(F)ccc2[C@@H]1C(C)C, which Potency is on record?
Its Potency is 21.1 µM (active).

With Oc1c(Cl)cc(Cl)c(Cl)c1Cc1c(O)c(Cl)cc(Cl)c1Cl as the compound, how does the Potency read?
Its Potency is 8.41 µM (active).

With Cc1c[nH]c(/C=C2\C(=O)Nc3ccccc32)c1CCC(=O)O as the compound, how does the Potency read?
Its Potency is 0.468 µM (active).

For Cn1cc(C2=C(c3cn(C)c4cc([N+](=O)[O-])ccc34)C(=O)NC2=O)c2ccccc21, which Potency is on record?
The Potency was 0.296 µM (active).

For N#C/C(=C(/N)Sc1ccc(N)cc1)c1ccccc1C(F)(F)F, which Potency is on record?
The Potency was 10.5 µM (active).

For COC1CCN(C(=O)c2cc(Cc3n[nH]c(=O)c4ccccc34)ccc2F)CC1, which Potency is on record?
The Potency was 18.6 µM (active).

Which Potency does the source give for N#C/C(=C1/SC[C@@H](c2ccc(Cl)cc2Cl)S1)n1ccnc1 here?
Its Potency is 11.9 µM (active).

For C[C@]12CC[C@@H]3c4ccc(O)cc4CC[C@H]3[C@@H]1CC[C@@H]2O, which Potency is on record?
The Potency was 16.6 µM (active).

With CSc1ccc2c(c1)N(CCC1CCCCN1C)c1ccccc1S2 (centres undefined) as the compound, how does the Potency read?
Its Potency is 15 µM (active).

Which Potency does the source give for N#CN1CCC[C@@H](n2nc(-c3ccc(Oc4ccc(F)cc4F)cc3)c(C(N)=O)c2N)C1 here?
The Potency was 13 µM (active).

Which “viability (% of control)” value does the source give for Nc1nc(N)c(-c2ccccc2)s1 here?
The value was 84.1%.

Which Potency does the source give for COc1cc(-c2cc(-c3ccc(N4CCNCC4)cc3)cnc2C)cc(OC)c1OC here?
The Potency was 7.42 µM (active).

With Cc1nc(NC(=O)N2CCCC2C(N)=O)sc1-c1ccnc(C(C)(C)C(F)(F)F)c1 (centres undefined) as the compound, how does the Potency read?
Its Potency is 18.6 µM (active).

For COc1cc2c(cc1OC)-c1cc(=Nc3c(C)cc(C)cc3C)n(C)c(=O)n1CC2, which Potency is on record?
Its Potency is 9.44 µM (active).

Which Potency does the source give for Cc1nnn(C)c1-c1cnc2c3ccc(C(C)(C)O)cc3n([C@H](c3ccccc3)C3CCOCC3)c2c1 here?
Its Potency is 0.0042 µM (active).

Which Potency does the source give for CN(C)Cc1cccc(N=C(c2ccccc2)c2c(O)[nH]c3cc(C(N)=O)ccc23)c1 here?
The Potency was 0.468 µM (active).

For Cc1ccc(-n2c(C)cc(-c3nnc4n3CCCCC4)c2C)cc1, which Potency is on record?
The Potency was 8.33 µM (active).

With O=C1Nc2ccc(I)cc2/C1=C/c1cc(Br)c(O)c(Br)c1 as the compound, how does the Potency read?
Its Potency is 18.6 µM (active).

For CCS(=O)(=O)CCn1c([N+](=O)[O-])cnc1C, which “viability (% of control)” value is on record?
Its value is 82.7%.

For Nc1nccn2c(C3CCC(C(=O)O)CC3)nc(-c3cc4cccc(Cl)c4[nH]3)c12 (centres undefined), which Potency is on record?
Its Potency is 0.934 µM (active).

Which Potency does the source give for Cc1ccc(C(=O)OCc2ccc([C@@H](CN)C(=O)Nc3ccc4cnccc4c3)cc2)c(C)c1 here?
The Potency was 1.15 µM (active).

With COc1ccc(-c2c(C)nn3c(NCCN4CCOCC4)cc(C)nc23)cc1OC as the compound, how does the Potency read?
Its Potency is 8.33 µM (active).

With Cc1cc(F)c(C(=O)Nc2cccc(-c3nncn3C(C)C)n2)cc1-n1cnc(C2CC2)c1 as the compound, how does the Potency read?
Its Potency is 5.25 µM (active).

Which Potency does the source give for Cc1c(CN2CCC(Nc3ncnc4sc(CC(F)(F)F)cc34)CC2)ccc2c1cc(C#N)n2Cc1cn[nH]c1 here?
Its Potency is 0.525 µM (active).

With O=c1[nH]c2cc(C(F)(F)F)c(N3CCOCC3)cc2n(CP(=O)(O)O)c1=O as the compound, how does the “viability (% of control)” value read?
The value was 91.1%.

Which “viability (% of control)” value does the source give for CNC[C@H](O)[C@@H](O)[C@H](O)[C@H](O)CO here?
Its value is 90.1%.

Which Potency does the source give for C[C@@]12C(=O)OC(=O)[C@]1(C)[C@H]1CC[C@@H]2O1 here?
The Potency was 2.63 µM (active).

For CC(=O)C1CCC2C3CCC4=CC(=O)CCC4(C)C3CCC12C (centres undefined), which Potency is on record?
The Potency was 16.6 µM (active).

For COC[C@@H](c1ccc(C(F)(F)F)cc1)N1CCN(C2(C)CCN(C(=O)c3c(C)ncnc3C)CC2)C[C@@H]1C, which “viability (% of control)” value is on record?
The value was 63%.

For NC(=O)C1(N2CCCCC2)CCN(CCCN2c3ccccc3CCc3ccc(Cl)cc32)CC1, which Potency is on record?
The Potency was 8.41 µM (active).

With COC(=O)Nc1ccc(-c2nc(N3CCOCC3)c3cnn(C4CCN(C(=O)OC)CC4)c3n2)cc1 as the compound, how does the Potency read?
The Potency was 0.662 µM (active).

Which Potency does the source give for CCCS(=O)(=O)c1nc(NC2CC2)cc(-c2ccc3c(ccn3C3CC(C)(C)NC(C)(C)C3)c2)n1 here?
The Potency was 1.75 µM (active).

For CCOC(=O)c1ccc(N)cc1, which “viability (% of control)” value is on record?
The value was 74.6%.

With CC(C)N(CCCNC(=O)Nc1ccc(C(C)(C)C)cc1)C[C@H]1O[C@@H](n2cc(Br)c3c(N)ncnc32)[C@H](O)[C@@H]1O as the compound, how does the Potency read?
The Potency was 4.68 µM (active).

With CC(/C=C/[C@@H]1C[C@]1(C)c1ccc2c(c1)C(C)(C)CCC2(C)C)=C\C(=O)O as the compound, how does the Potency read?
The Potency was 0.0661 µM (active).

Which “viability (% of control)” value does the source give for O=C1OC(CN2CCOCC2)CN1/N=C/c1ccc([N+](=O)[O-])o1 (centres undefined) here?
Its value is 92.5%.

For COC1CCC(N2C(=O)CNc3ncc(-c4ccc(C(C)(C)O)nc4)nc32)CC1 (centres undefined), which Potency is on record?
Its Potency is 5.25 µM (active).
